From PubChem
Hits are enriched below; roughly 21% of the tested compounds scored in any of these assays.
NS1 inh: blocks influenza NS1 protein function | AID 2326 | 270,000 tested, 0.4% active | Potency, µM (titrated, usually from 46.1 µM), inactives show at the highest dose activity, positive = more growth; note: potency is the fitted concentration of half-maximal effect; actives are rising curves; nearly all actives have a fitted effect of over 50% in size
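OD600 was taken as the measure of yeast growth restored by compound in an NS1-expressing S. cerevisiae strain. Cells had been washed out of glucose medium and diluted 1:100 into galactose -URA medium, pH 6.0.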
SARS PLP yeast: SARS-CoV PLP inhibition in yeast; S. cerevisiae expressing SARS-CoV PLpro, growth rescue; Potency, µM (doses to about 32.9 µM), for inactives: top-dose activity, positive = growth rescue, most hits filed as activators; 330,000 tested, 0.19% active; note: potency is the fitted concentration of half-maximal effect; 0% is about no effect; nearly all actives have a fitted effect of over 55% in size
Pf growth 48h: inhibits P. falciparum growth in the first generation, 48 h. P. falciparum luciferase growth in erythrocytes, 48 h. Potency, µM (series often up to 28.7 µM), without a hit: at the top dose activity change, negative = inhibition, actives largely listed as inhibitors. 310,000 tested, 5.9% active. AID 504832; active = well fitted inhibition curve with a large enough effect; inconclusive = small, poorly fitted or top-dose-only effect, or another doubt; inactive = no such curve, though single readings can be large or run the other way; note: potency is the fitted concentration of half-maximal effect; % is set by controls: 0 for no effect and ±100 for the full control effect
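Erythrocytes infected with P. falciparum carrying an integrated firefly luciferase reporter (2% hematocrit, 0.1% parasitemia final) were exposed to compounds in RPMI 1640 with 0.5% Albumax at 37 C, 5% CO2. Growth inhibition was scored as reduced luminescence.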
Shiga inhibitor: blocks Shiga toxin action in Vero cells; Vero cells, Shiga toxin protein synthesis inhibition reporter; inhibition, % at 38.7 µM; 290,000 tested, 9.2% active; in the data active = inhibition mostly above about 28%, no sharp cut-off; inactive = mostly below about 43%; note: 0% is about no effect
CHX counter: counter-screen for Shiga toxin inhibitors: cycloheximide protein synthesis inhibition; 300,000 tested, 12% active; max response, %; AID 2314; cell reporter, cycloheximide protein synthesis inhibition counterscreen; in the data active = max response mostly above about 13%, no sharp cut-off; inactive = mostly below about 14%; note: read at 38.3 µM for the half of the compounds with a filed dose; 0% is about no effect
Pf growth 96h: inhibits malaria parasite growth, 96 h; P. falciparum luciferase reporter growth, 96 h; Potency, µM (top dose mostly 28.7 µM), for inactives: at the top dose activity change, negative = inhibition, hits mostly inhibitors; 320,000 tested, 6.9% active; AID 504834; active = well fitted inhibition curve with a large enough effect; inconclusive = small, poorly fitted or top-dose-only effect, or another doubt; inactive = no such curve, though single readings can be large or run the other way; note: potency is the fitted concentration of half-maximal effect; % is set by controls: 0 for no effect and ±100 for the full control effect
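Two-generation exposure (96 h) targets delayed-death phenotype. Reporter parasites carrying integrated firefly luciferase, in red cells at 2% hematocrit and 0.05% parasitemia final, kept at 37 C, 5% CO2; luminescence loss indicates inhibition.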
Numbers without * were called inactive; u = inconclusive; x = no result shown; [ ] = dose if it differs, or a comment. Unless noted, calls come from the whole dose curve.

SMILES | NS1 inh | SARS PLP yeast | Pf growth 48h | Shiga inhibitor | CHX counter | Pf growth 96h
CN(CC(=O)NCCc1ccc(F)cc1)Cc1cccs1 | x | 1% | 28% | 26 | 28* | 12%
Cc1ccc(-c2n[nH]c(Cc3ccccc3)n2)cc1 | -21% | -6% | 116% | 74* | 49* | 175%
Cc1ccc(N2C(=O)C(Cc3ccc(O)cc3)NC2=S)cc1C (configuration not stated) | 7% | 13% | u | 19 | -4 | u
CCOC(=O)NC(=O)CSc1nc(-c2ccc(C)c(C)c2)cn1-c1ccccc1 | -17% | -34% | -67% | 131* | 63* | -68%
COc1cc(OC)cc(C(=O)NNC(=O)c2ccc(S(=O)(=O)N3CC(C)OC(C)C3)cc2)c1 (configuration not stated) | x | 1% | 9% | -8 | 11 | u
CC(C)(C)c1ccc(C(=O)NCCN2CCCC2)cc1 | 0% | 1% | 14% | -4 | 2 | 17%
COC(=O)[C@H](Cc1ccccc1)NC(=O)O[C@@H]1C(=O)c2cc(Br)ccc2O[C@H]1c1cccc(OC)c1 | -12% | 0% | 21% | 6 | -3 | 5%
CC1(C)Cc2c(cnn2-c2ccccc2)-c2c1c1ccccc1n2CC(O)CCl (configuration not stated) | 20% | -47% | 12µM* | -6 | 1 | u
CC(C)=CCC/C(C)=C/CNC(=O)C[C@H]1C[C@H](C(=O)N2CCOCC2)[C@@]2(C)c3[nH]c4cc(-c5ccco5)ccc4c3CCN2C1=O | x | 4% | x | x | x | x
CC(C)C(=O)Nc1ccc2oc(-c3cc(F)c(F)cc3Cl)nc2c1 | -2% | 16% | u | 23 | 2 | u
COc1cccc(CN2C(=O)C(C)N(C(=O)c3c(F)cccc3F)c3ccccc32)c1 (configuration not stated) | -43% | 1% | 9.3µM* | 17 | 3 | 6.6µM*
Nc1cccc2c1C(=O)N(CCOc1ccccc1F)C2=O | -4% | 0% | 206% | 46* | 19* | 314%
CSc1n[nH]c(NCc2ccc(C)cc2)n1 | 5% | -8% | 247% | 72* | 40* | 214%
CC(C(=O)N1CCCc2ccccc21)N1C(=O)c2ccccc2C1=O (configuration not stated) | 5% | 11% | 11% | 8 | -5 | -20%
OC[C@H]1OC(O)[C@H](O)[C@@H](O)[C@@H]1O (some centres not stated) | x | x | x | -9 | -4 | x
COc1ccc(C)cc1S(=O)(=O)N1c2ccc(C)cc2C2CN(C)CCC21 (configuration not stated) | x | 0% | u | x | x | 10µM*
Cc1cccc(N2CCN(C(=O)C(C)C)CC2)c1C | -103% | -36% | -13% | -13 | -1 | x
O=C(NN=C1CCCC1)c1cccc(O)c1 | -4% | -1% | 58% | 76* | 47* | -33%
COc1ccc(C)cc1NC(=O)CSc1nnc(COc2ccc(C)cc2)n1Cc1ccco1 | -96% | 8% | u | 19 | 4 | u
CC(C)(C)c1cc(NCc2ccccn2)n2ncc(-c3ccccc3)c2n1 | -51% | -6% | u | 97* | 51* | u
CCC(C)(C)C1CCC(=NNc2nc3ccccc3[nH]2)CC1 (configuration not stated) | 1% | 8% | 10µM* | 81* | 36* | 10µM*
COc1ccccc1C(=O)Oc1ccc(C(C)(C)C)cc1 | -50% | -8% | x | 73 | 29* | 31%
O=C(Nc1cccc(F)c1)C1CC(=O)N(c2ccc(Br)cc2)C1 (configuration not stated) | -16% | 4% | u | 21 | -3 | u
CCN(CC)Cc1c(O)ccc2c1O/C(=C\C=C\c1ccccc1)C2=O | 8% | 11% | u | 106* | 16* | u
Cn1cc(Br)c(C(=O)Nc2ccc3c(C(F)(F)F)cc(=O)oc3c2)n1 | -1% | 2% | 4% | 11 | 1 | -22%
SMILES | NS1 inh | SARS PLP yeast | Pf growth 48h | Shiga inhibitor | CHX counter | Pf growth 96h
CCN(CC)CCCN(Cc1cc2cc3c(cc2[nH]c1=O)OCCO3)C(=O)Nc1ccc(F)cc1 | 2% | 9% | u | 78* | 14* | u
CCOC(=O)C(C)On1c(-c2ccc(Cl)cc2)nc2ccc([N+](=O)[O-])cc21 (configuration not stated) | -10% | -35% | -8% | 129 | 33 | x
CN=c1scc(C)n1/N=C/c1ccc2c(c1)OCO2 | -4% | -7% | 278% | 69* | 28* | 55%
C[C@H](NC(=O)c1ccco1)C(=O)NCCc1ccc(S(N)(=O)=O)cc1 | -1% | 0% | 9% | -11 | 2 | 18%
Cc1ccc(NC(=O)C(=O)NCCCN2CCCC2=O)cc1 | x | 3% | 15% | x | x | 184%
Cc1ccc(C(=O)OCC(=O)N2CCOCC2)cc1 | -16% | 0% | 145% | 50* | 27* | 111%
CSc1ccc(CCNC(=O)c2cccc3c2C(=O)N(C2CCCCC2)C3)cc1 | 9% | -5% | u | 1 | -10 | 10µM*
COc1cc(OC)cc(-c2c(-c3cccs3)c3cc(-c4ccc(OCc5ccccc5)cc4)ccc3n2C)c1 | x | -2% | x | x | x | x
CC(C)[C@H](Nc1ccc(C(F)(F)F)cc1[N+](=O)[O-])C(=O)O | 4% | 2% | 5% | 15 | -2 | 0%
O=C(c1cc(COc2c(F)cccc2F)on1)N1CCCCCC1 | -9% | u | 68% | 81* | 61* | 92%
CCc1c(C)c2c(C)nn(-c3ccccc3)c2oc1=O | -27% | -28% | 8% | 14 | -2 | 0%
O=C(CCC(=O)OCc1ccc([N+](=O)[O-])cc1Cl)Nc1ccccc1 | 7% | u | 14% | -27 | 13 | -4%
CCn1cnc2cc(NCc3cccs3)ccc21 | -7% | -2% | 124% | 188* | 31* | 7%
O=C(Nc1cccc(NC(=O)c2ccccc2)n1)c1ccccc1 | -18% | -15% | 1% | x | 11 | u
Cc1cccc(NC(=O)C2CCN(S(=O)(=O)c3c(C)nn(C)c3C)CC2)n1 | -2% | 6% | 9% | -13 | -1 | u
Cc1cc(C)cc(N2C(=O)NC(=O)/C(=C\C=C\c3ccco3)C2=O)c1 | 9% | 2% | 0% | 49* | 13 | 31%
CCCCc1ccc(NC2=NCCCS2)cc1 | -5% | -1% | 7% | 42* | 30* | u
COc1ccc(COc2cccc(C=O)c2)cc1 | x | 5% | 133% | x | x | 128%
CCOc1ccccc1C(=O)Nc1cccc2cccnc12 | -79% | -3% | u | 19* | 20* | u
O=C(N/N=C(/c1ccccc1)c1ccncc1)c1ccc2c(c1)OCO2 | -2% | 10% | -1% | -5 | -4 | -43%
COc1ccc(CCNC(=O)CCC(=O)N2CCOc3ccccc32)cc1OC | -9% | -2% | -6% | -2 | 0 | -6%
O=C(O)CCC(=O)Nc1ccc(C(=O)OCC(=O)c2ccc(Cl)cc2)cc1 | -2% | 0% | 88% | 79 | 15* | 0%
O=C(COC(=O)C1(c2ccc(Cl)cc2)CCCC1)NCc1ccco1 | -5% | -6% | -25% | 25 | -2 | -1%
O=C(N/N=C/c1ccccc1O)C(=O)N1CCCCCC1 | -41% | 27% | -16% | 21 | 20* | 15%
